From PubChem BioAssay AID1159580 (chemical genetic matrix, 2015)
In all, about 5,500 compounds went through this assay and about 2,000 (36%) were called active. Another 18% or so got no clear call; they are omitted. No stated cut-off is given here; in the data, active means normalized growth mostly below about 0.91 (no sharp cut-off); inconclusive means no clear call, values can overlap the other calls; inactive means mostly above about 0.92. Some of the results follow.

Experiment: chemical genetic growth profiling, strain panel (AID 1159580);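 further: tested at 20 µM; growth read once vehicle control cultures reached saturation at 30 °C; 1 = growth at the plate median or of vehicle wells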
Settings: S. cerevisiae deletion strains, growth OD
[1] = locus YAR019C, strain CDC15, stronger effect = lower value
[2] = locus YBL105C, strain PKC1, stronger effect = lower value
[3] = locus YBR135W, strain CKS1, stronger effect = lower value
[4] = locus YBR136W, strain MEC1, stronger effect = lower value
[5] = locus YBR160W, strain CDC28, stronger effect = lower value
[6] = locus YDL017W, strain CDC7, stronger effect = lower value
[7] = locus YDL028C, strain MPS1, stronger effect = lower value
[8] = locus YDL101C, strain DUN1, stronger effect = lower value
[9] = locus YDL108W, strain KIN28, stronger effect = lower value
[10] = locus YDL132W, strain cdc53, stronger effect = lower value
[11] = locus YDL214C, strain PRR2, stronger effect = lower value
[12] = locus YDR052C, strain DBF4, stronger effect = lower value
[13] = locus YDR054C, strain cdc34, stronger effect = lower value
[14] = locus YDR226W, strain ADK1, stronger effect = lower value
[15] = locus YDR477W, strain SNF1, stronger effect = lower value
[16] = locus YER123W, strain YCK3, stronger effect = lower value
[17] = locus YER133W, strain GLC7, stronger effect = lower value
[18] = locus YFL009W, strain cdc4, stronger effect = lower value
[19] = locus YFL029C, strain CAK1, stronger effect = lower value
[20] = locus YFR003C, strain YPI1, stronger effect = lower value
[21] = locus YFR019W, strain FAB1, stronger effect = lower value
[22] = locus YFR028C, strain CDC14, stronger effect = lower value
[23] = locus YGR040W, strain KSS1, stronger effect = lower value
[24] = locus YGR052W, strain FMP48, stronger effect = lower value
[25] = locus YGR092W, strain DBF2, stronger effect = lower value
[26] = locus YHR030C, strain SLT2, stronger effect = lower value
[27] = locus YHR079C, strain IRE1, stronger effect = lower value
[28] = locus YHR082C, strain KSP1, stronger effect = lower value
[29] = locus YHR205W, strain SCH9, stronger effect = lower value
[30] = locus YIL147C, strain SLN1, stronger effect = lower value
[31] = locus YJL095W, strain BCK1, stronger effect = lower value
[32] = locus YJL128C, strain PBS2, stronger effect = lower value
[33] = locus YJL157C, strain FAR1, stronger effect = lower value
[34] = locus YJR016C, strain ILV3, stronger effect = lower value
[35] = locus YJR066W, strain TOR1 (second series), stronger effect = lower value
[36] = locus YJR066W, strain TOR1, stronger effect = lower value
[37] = locus YKL048C, strain ELM1, stronger effect = lower value
[38] = locus YKL067W, strain YNK1, stronger effect = lower value
[39] = locus YKL101W, strain HSL1, stronger effect = lower value
[40] = locus YKL193C, strain SDS22, stronger effect = lower value
[41] = locus YKL203C, strain TOR2, stronger effect = lower value
[42] = locus YLR113W, strain HOG1, stronger effect = lower value
[43] = locus YLR133W, strain CKI1, stronger effect = lower value
[44] = locus YLR403W, strain SFP1, stronger effect = lower value
[45] = locus YML070W, strain DAK1, stronger effect = lower value
[46] = locus YMR001C, strain CDC5, stronger effect = lower value
[47] = locus YMR205C, strain PFK2 (second series), stronger effect = lower value
[48] = locus YMR277W, strain FCP1, stronger effect = lower value
[49] = locus YNL006W, strain LST8, stronger effect = lower value
[50] = locus YNL020C, strain ARK1, stronger effect = lower value
[51] = locus YNL161W, strain CBK1, stronger effect = lower value
[52] = locus YNL183C, strain NPR1, stronger effect = lower value
[53] = locus YNL207W, strain RIO2, stronger effect = lower value
[54] = locus YNL222W, strain SSU72, stronger effect = lower value
[55] = locus YNL307C, strain MCK1 (second series), stronger effect = lower value
[56] = locus YOL078W, strain AVO1, stronger effect = lower value
[57] = locus YOL136C, strain PFK27, stronger effect = lower value
[58] = locus YOR061W, strain CKA2, stronger effect = lower value
[59] = locus YOR119C, strain RIO1, stronger effect = lower value
[60] = locus YOR231W, strain MKK1, stronger effect = lower value
[61] = locus YOR329C, strain SCD5, stronger effect = lower value
[62] = locus YPL031C, strain PHO85, stronger effect = lower value
[63] = locus YPL153C, strain RAD53, stronger effect = lower value
[64] = locus YPL204W, strain HRR25, stronger effect = lower value
[65] = locus YPL209C, strain IPL1, stronger effect = lower value
[66] = locus YPL256C, strain CLN2, stronger effect = lower value
[67] = locus YPR025C, strain CCL1, stronger effect = lower value
[68] = locus YPR106W, strain ISR1, stronger effect = lower value
[69] = locus YPR111W, strain DBF20, stronger effect = lower value
[70] = strain NNK1, stronger effect = lower value
[71] = strain TSCII, stronger effect = lower value

Measured: normalized growth

Cn1cc(Br)c(-c2cccc(NS(=O)(=O)c3ccc(Cl)cc3)c2)n1
inactive: [1] 0.987 | [2] 0.976 | [3] 0.998 | [4] 0.995 | [5] 0.979 | [6] 0.987 | [7] 0.992 | [8] 0.977 | [9] 0.999 | [10] 0.994 | [11] 1 | [12] 0.976 | [13] 0.988 | [14] 0.987 | [15] 0.992 | [16] 0.998 | [17] 1 | [18] 0.989 | [19] 0.993 | [20] 0.994 | [21] 1 | [22] 0.998 | [23] 0.995 | [24] 1.04 | [25] 0.984 | [26] 1.12 | [27] 1.11 | [28] 1.11 | [29] 0.987 | [30] 0.986 | [31] 0.988 | [32] 0.986 | [33] 0.998 | [34] 0.993 | [35] 1.01 | [36] 1.07 | [37] 0.999 | [38] 1.02 | [39] 1 | [40] 0.995 | [41] 1.06 | [42] 0.983 | [43] 1 | [44] 0.999 | [45] 1.01 | [46] 0.985 | [47] 1.01 | [48] 0.998 | [49] 0.999 | [50] 0.997 | [51] 0.981 | [52] 1.06 | [53] 0.987 | [54] 0.995 | [55] 0.98 | [56] 1 | [57] 1 | [58] 1 | [59] 1.06 | [60] 0.982 | [61] 0.986 | [62] 0.989 | [63] 0.994 | [64] 0.997 | [65] 0.992 | [66] 1.13 | [67] 0.981 | [68] 0.99 | [69] 0.985 | [70] 1 | [71] 0.993

O=S(=O)(Nc1c(F)cccc1F)c1ccc(Cl)c(Cl)c1
inactive: [1] 0.933 | [2] 0.946 | [3] 0.932 | [4] 0.943 | [5] 0.937 | [6] 0.945 | [7] 0.939 | [8] 0.949 | [9] 0.947 | [10] 0.961 | [11] 0.984 | [12] 0.956 | [13] 0.933 | [14] 0.943 | [15] 0.959 | [16] 0.962 | [17] 0.964 | [18] 0.931 | [19] 0.933 | [20] 0.946 | [21] 0.948 | [22] 0.933 | [23] 0.951 | [24] 1.05 | [25] 0.843 | [26] 0.956 | [27] 0.942 | [28] 1 | [29] 0.982 | [30] 0.933 | [31] 0.947 | [32] 0.874 | [33] 0.97 | [34] 0.931 | [35] 0.967 | [36] 1.03 | [37] 0.93 | [38] 0.962 | [39] 0.96 | [40] 0.937 | [41] 1.02 | [42] 0.926 | [43] 0.964 | [44] 0.966 | [45] 0.961 | [46] 0.937 | [47] 0.973 | [48] 0.936 | [49] 0.941 | [50] 0.955 | [51] 0.94 | [52] 0.947 | [53] 0.937 | [54] 0.937 | [55] 0.95 | [56] 0.938 | [57] 0.985 | [58] 0.969 | [59] 1.05 | [60] 0.935 | [61] 0.943 | [62] 0.964 | [63] 0.927 | [64] 0.95 | [65] 0.94 | [66] 0.914 | [67] 0.934 | [68] 0.957 | [69] 0.934 | [70] 0.953 | [71] 0.93

COC(=O)c1cccc(NS(=O)(=O)c2ccc(Cl)c(Cl)c2)c1
active: [42] 0.861
inactive: [1] 0.981 | [2] 0.969 | [3] 0.973 | [4] 0.973 | [5] 0.983 | [6] 0.978 | [7] 0.977 | [8] 0.979 | [9] 0.973 | [10] 0.981 | [11] 0.971 | [12] 0.972 | [13] 0.961 | [14] 0.986 | [15] 0.991 | [16] 0.973 | [17] 0.985 | [18] 0.97 | [19] 0.982 | [20] 0.974 | [21] 0.994 | [22] 0.973 | [23] 1 | [24] 1.01 | [25] 0.948 | [26] 0.852 | [27] 0.923 | [28] 1.08 | [29] 0.904 | [30] 0.975 | [31] 0.896 | [32] 0.902 | [33] 0.98 | [34] 0.981 | [35] 0.98 | [36] 1.06 | [37] 0.949 | [38] 0.972 | [39] 0.962 | [40] 0.974 | [41] 1.05 | [43] 0.978 | [44] 0.985 | [45] 0.963 | [46] 0.975 | [47] 0.977 | [48] 0.973 | [49] 0.978 | [50] 0.974 | [51] 0.982 | [52] 1.04 | [53] 0.974 | [54] 0.98 | [55] 0.973 | [56] 0.979 | [57] 0.959 | [58] 0.986 | [59] 1.05 | [60] 0.953 | [61] 0.977 | [62] 0.98 | [63] 0.963 | [64] 0.959 | [65] 0.981 | [66] 0.895 | [67] 0.977 | [68] 0.977 | [69] 0.972 | [70] 0.966 | [71] 0.98
